Measured values published in the supplement of paper PMC10981050.

system: MARIMO; assay: cell viability relative to vehicle control; higher = less cytotoxic; conditions: 10 µM; SRSF2 genotype: SRSF2 P95H/wt
In short: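 CRISPR-edited SRSF2 P95 mutant and isogenic wild-type clones of four leukaemia lines were screened against Selleck bioactive, kinase and epigenetic probe libraries, with identity-inconsistent compounds removed. Compounds were acoustically dispensed into 384-well plates at a single 10 µM dose, with 2000 cells in 50 µL medium per well. After 48 h, supernatant was removed and CellTiter-Glo luminescence was read. Viability was expressed as percent of the on-plate DMSO vehicle control, analysed in Genedata Screener.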

| SMILES | cell viability |
| --- | --- |
| O=C(O)c1ccc(C=C2SC(=S)N(c3cccc(C(F)(F)F)c3)C2=O)cc1 | 94.3% |
| Cc1cn([C@H]2C[C@H](O)[C@@H](CO)O2)c(=O)[nH]c1=O [Thymidine] | 96.6% |
| C[C@]12CC[C@@H]3c4ccc(OC(=O)c5ccccc5)cc4CC[C@H]3[C@@H]1CC[C@@H]2O [Estradiol Benzoate] | 54.6% |
| O=C(O)c1ccc(Cl)cc1O [4-Chloro-2-hydroxybenzoic acid] | 104% |
| C[C@H]1O[C@@H](Oc2c(-c3cc(O)c(O)c(O)c3)oc3cc(O)cc(O)c3c2=O)[C@@H](O)[C@@H](O)[C@@H]1O [Myricitrin (Myricitrine)] | 102% |
| OC[C@H]1O[C@H](OCC2O[C@@H](O)[C@H](O)[C@@H](O)[C@@H]2O)[C@H](O)[C@@H](O)[C@H]1O (stereo not given in full) [Melibiose] | 105% |
| CO[C@@]12[C@H](COC(N)=O)C3=C(C(=O)C(C)=C(N)C3=O)N1C[C@@H]1N[C@@H]12 [Mitomycin C] | 5.24% |
| CN1C(C(=O)Nc2ccccn2)=C(O)c2ccccc2S1(=O)=O [Piroxicam (Feldene)] | 97.3% |
| NC(=O)c1cn(Cc2c(F)cccc2F)nn1 [Rufinamide (Banzel)] | 106% |
| O=c1c(-c2ccc(O[C@@H]3O[C@H](CO)[C@@H](O)[C@H](O)[C@H]3O)cc2)coc2cc(O)cc(O)c12 [Sophoricoside] | 106% |
| CCOc1cc([C@@H](CS(C)(=O)=O)N2C(=O)c3cccc(NC(C)=O)c3C2=O)ccc1OC | 99.5% |
| Cc1cc2c(C(=O)NCC(C)c3ccccc3)c(O)c(O)cc2c(O)c1-c1c(C)cc2c(C(=O)NCC(C)c3ccccc3)c(O)c(O)cc2c1O (stereo not given) [Sabutoclax] | 12.7% |
| O=S(=O)(NCCSSCCNS(=O)(=O)c1cc(Cl)ccc1Cl)c1cc(Cl)ccc1Cl | 61% |
| CCN(CC)c1ccc2cc(C(=O)O)c(=O)oc2c1 [7-(Diethylamino)coumarin-3-carboxylic acid] | 95.4% |
| CCOC(=O)[C@H](CCc1ccccc1)N[C@@H](C)C(=O)N1[C@H](C(=O)O)C[C@@H]2CCC[C@@H]21 [Ramipril (Altace)] | 87.7% |
| O=c1oc2c(O)c(O)cc3c(=O)oc4c(O)c(O)cc1c4c23 [Ellagic acid] | 96.3% |
| OCC1OC(OC2OC(CO)C(O)C(O)C2O)C(O)C(O)C1O [D-(+)-Trehalose Anhydrous] | 111% |
| O=c1[nH]cnc2[nH]ncc12 [Allopurinol Sodium (Aloprim)] | 89.1% |
| Cc1cc(C2CCCCC2)n(O)c(=O)c1 [Ciclopirox (Penlac)] | 14.8% |
| CC(=O)CCc1ccccc1 [Benzylacetone] | 101% |

| SMILES | cell viability |
| --- | --- |
| Clc1ccc(C(Cn2ccnc2)OCc2c(Cl)cccc2Cl)c(Cl)c1 (stereo not given) [Isoconazole nitrate (Travogen)] | 70.2% |
| COc1c(O)c(C)cc2c1C(=O)c1c(O)cccc1C2=O [Obtusifolin] | 109% |
| NCCOCCOCCNC(=O)Cc1ccc(Nc2nc(NCc3ccc(F)cc3)nc(NCC3CCCCC3)n2)cc1 [AP-III-a4 (ENOblock)] | 94.3% |
| CC(=O)OC(CC(C)C1=C2CC(O)C3C4(C)CCC(=O)C(C)(C)C4CCC3(C)C2(C)CC1)C1OC1(C)C (stereo not given) [Alisol B Acetate] | 68.4% |
| O=C(c1cccc(Cl)c1F)N1CCN(Cc2cccc(Nc3nccs3)n2)CC1 | 87.8% |
| O=C(/C=C/n1cnc(-c2cc(C(F)(F)F)cc(C(F)(F)F)c2)n1)N1CC(F)(F)C1 | 35.7% |
| CC(=O)Cc1cc(=O)c2c(C)cc(O)c([C@@H]3O[C@H](CO)[C@@H](O)[C@H](O)[C@H]3O)c2o1 [Aloesin] | 102% |
| CCOC(=O)c1c(C)n(C)c2ccc(O)cc12 [Mecarbinate] | 97.3% |
| CC(/C=C/C=C(\C)C(=O)O[C@@H]1O[C@H](CO)[C@@H](O)[C@H](O)[C@H]1O)=C\C=C\C=C(C)\C=C\C=C(/C)C(=O)O[C@@H]1O[C@H](CO[C@@H]2O[C@H](CO)[C@@H](O)[C@H](O)[C@H]2O)[C@@H](O)[C@H](O)[C@H]1O [Crocin II] | 104% |
| Cc1c(C)c(NCC(=O)N(C)C2CCN(Cc3ccc(C(N)=O)cc3)CC2)c(C)c(C)c1N | 99.4% |
| C[C@@H]1C[C@H]2[C@@H]3CCC4=CC(=O)C=C[C@]4(C)[C@@]3(Cl)[C@@H](O)C[C@]2(C)[C@@]1(OC(=O)c1ccco1)C(=O)CCl [Mometasone furoate] | 87.8% |
| N=C(N)c1ccc(OCCCCCOc2ccc(C(=N)N)cc2)cc1 [Pentamidine isethionate] | 63.3% |
| CC(=O)OC/C=C(/C)CCC=C(C)C [Neryl acetate] | 96.8% |
| CN1CCN(CCCN2c3ccccc3Sc3ccc(C(F)(F)F)cc32)CC1 [Trifluoperazine 2HCl] | 52.5% |
| COc1ccc2[nH]cc(CCNC(C)=O)c2c1 [Melatonin] | 109% |
| Clc1cccc(-c2nnnn2Cc2cccnc2)c1Cl | 102% |
| C[C@@]12C[C@H](c3ccoc3)O[C@@]13C[C@H](OC3=O)[C@H]1[C@H]2C[C@@H]2C[C@H]1C(=O)O2 [Diosbulbin B] | 105% |
| COc1c(O[C@@H]2O[C@H](CO)[C@@H](O)[C@H](O)[C@H]2O)cc2occ(-c3ccc(O)cc3)c(=O)c2c1O [Tectoridin] | 94.4% |
| COc1ccc(C2CNC(=O)C2)cc1OC1CCCC1 (stereo not drawn) [S-(+)-Rolipram] | 102% |
| O=C(O)[C@]1(Cc2cccc(Nc3nccs3)n2)CC[C@@H](Oc2cccc(Cl)c2F)CC1 | 66.6% |
